# Where “and” joins values, the source holds several entries; their conditions need not be identical. Equal values may be shown once. Calls of active or inactive are those of the source. Unless noted, no rule for the calls is given here.
# What was measured:
# [1] = test system: Wnt5a (protein binding on small-molecule microarray); assay: small molecules binding Wnt5a protein – biophysical, small-molecule microarray, 635/667 nm fluorescence, primary screen (AID 1142); conditions: 635 nm fluorescence, higher = more signal;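 also: fluorescence read at 667 nm with signal to noise per printed feature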
# [2] = ATP-based viability of Huh7 replicon cells – cell-based, CellTiter-Glo luminescence, basal, 48 h, cytotoxicity control for HCV replication inhibitor project, primary screen (AID 1143); conditions: higher = more signal, called active from +8 up or from −8 down;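 also: Huh7 hepatoma cells carrying a hepatitis C replication reporter with no stimulus; test concentration not given here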
# [3] = Pseudomonas biofilm growth suppression – PAO1 strain, BacTiter-Glo luminescence, LB-PBS, primary screen (AID 1144); conditions: P. aeruginosa PAO1 biofilm, 12 h, higher = more signal
# [4] = basal CRE-LacZ reporter activity in PC12 – cell-based, unstimulated, primary screen (AID 1145); conditions: no forskolin, luminescence, 4.5 h, higher = more signal, called active from +8 up or from −8 down
# [5] = forskolin-driven CRE-LacZ activity in PC12 – cell-based, CRE-LacZ reporter, forskolin-stimulated, primary screen (AID 1146); conditions: luminescence, 4.5 h, higher = more signal, called active from +8 up or from −8 down;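 also: PC12 cells with 6xCRE LacZ reporter stimulated by forskolin 10 µM; beta-galactosidase reporter signal reflecting CREB driven transcription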
# [6] = molecular target: Streptavidin (Streptomyces avidinii) (UniProt P22629); assay: compounds binding control protein streptavidin – biophysical, small-molecule microarray, 635/667 nm fluorescence, artefact control for SMM compound annotation, primary screen (AID 1147); conditions: higher = more signal;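 also: signal reflects streptavidin binding to arrayed compounds as a control protein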
# Streptavidin (Streptomyces avidinii), sequence (P22629 whole entry, looked up): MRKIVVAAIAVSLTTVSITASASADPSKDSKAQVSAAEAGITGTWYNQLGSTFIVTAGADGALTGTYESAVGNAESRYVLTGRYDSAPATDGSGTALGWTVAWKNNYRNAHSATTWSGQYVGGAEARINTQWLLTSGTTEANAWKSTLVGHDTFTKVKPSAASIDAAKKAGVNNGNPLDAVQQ
# [7] = probe aInhba binding on compound microarray – biochemical, small-molecule microarray, 635/667 nm fluorescence, primary screen (AID 1148); conditions: higher = more signal;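 also: score merges 667nm spot fluorescence with signal-to-noise for antibody binding to printed compounds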
# [8] = molecular target: Torsin-1A (Homo sapiens) (UniProt O14656); assay: TOR1A wild-type binding on microarray – cell lysate, small-molecule microarray, lysate, 635/667 nm, primary screen (AID 1149); conditions: COS7 hTOR1A-WT lysate, 635 nm fluorescence, higher = more signal
# Torsin-1A (Homo sapiens), sequence (O14656 whole entry, looked up): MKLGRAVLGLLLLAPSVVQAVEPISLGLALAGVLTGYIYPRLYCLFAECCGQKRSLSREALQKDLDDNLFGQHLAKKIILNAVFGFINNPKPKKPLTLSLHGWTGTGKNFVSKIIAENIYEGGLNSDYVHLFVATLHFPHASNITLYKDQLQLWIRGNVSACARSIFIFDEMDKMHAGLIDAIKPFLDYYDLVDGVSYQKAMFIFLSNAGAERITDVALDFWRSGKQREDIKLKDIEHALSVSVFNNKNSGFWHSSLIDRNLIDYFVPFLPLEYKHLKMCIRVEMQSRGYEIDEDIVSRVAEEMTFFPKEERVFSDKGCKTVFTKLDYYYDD
# [9] = molecular target: Torsin-1A (Homo sapiens) (UniProt O14656); assay: torsin A mutant lysate binding on microarrays – cell lysate, small-molecule microarray, COS7 lysate, 635/667 nm fluorescence, primary screen (AID 1150); conditions: COS7 hTOR1A mutant lysate, 635 nm fluorescence, higher = more signal;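 also: score pools 667 nm emission and signal to noise measuring lysate protein binding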
# [10] = test system: Sonic hedgehog protein (Shh); assay: Sonic hedgehog microarray binding compounds – biochemical, small-molecule microarray, 635/667 nm fluorescence, primary screen (AID 1151); conditions: 635 nm fluorescence, higher = more signal;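 also: Shh protein binding to compounds spotted on small-molecule microarray slides; score combines spot fluorescence intensity with signal-to-noise across triplicate slides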
# [11] = optical density shifts of acrAB sulA E. coli – strain DRC41, OD650, 48 h, E. coli filamentation inducer project, primary screen (AID 1152); conditions: higher = more signal, called active from +8 up or from −8 down;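 also: E. coli MC1000 strain DRC41 lacking acrAB efflux pump and sulA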
# [12] = probe aLefty1 binding on compound microarray – biochemical, small-molecule microarray, 635/667 nm fluorescence, primary screen (AID 1153); conditions: higher = more signal;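 also: score merges spot fluorescence with signal-to-noise ratio from the scanned slide images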
# [13] = plasmodial surface anion channel blockers, osmotic lysis – cell-based, P. falciparum Indochina, OD700, 1 h, primary screen (AID 1154); conditions: P. falciparum Indochina infected RBC osmotic lysis, higher = more signal, called active from +8 up or from −8 down
# [14] = plasmodial surface anion channel blockers, osmotic lysis – cell-based, P. falciparum Indochina, OD700, 2 h, primary screen (AID 1155);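 also: lysis reports solute entry through the parasite surface anion channel PSAC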; conditions: P. falciparum Indochina infected erythrocytes, higher = more signal, called active from +8 up or from −8 down
# [15] = changes in parasitized red cell lysis, either direction – P. falciparum Indochina, OD700, 3 h, PSAC antagonist project, primary screen (AID 1156); conditions: P. falciparum-infected erythrocytes, osmotic lysis, higher = more signal, called active from +8 up or from −8 down
# [16] = plasmodial surface anion channel blockers, osmotic lysis – cell-based, P. falciparum Indochina, OD700, 18 h, primary screen (AID 1157); conditions: P. falciparum Indochina infected erythrocytes, osmotic lysis OD700, 18 h; higher = more signal, called active from +8 up or from −8 down
# [17] = S6 kinase pathway phospho-S6 level changes – cell-based, A549, cytoblot, luminescence, serum-stimulated, primary screen (AID 1158); conditions: 5 h, higher = more signal;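 also: serum-stimulated A549 lung adenocarcinoma cells; signal is phosphorylated S6 detected by cytoblot immunostaining with HRP secondary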
# [18] = molecular target: NADPH oxidase 2 (Homo sapiens) (UniProt P04839); assay: compounds shifting NOX2 Amplex Red fluorescence – cell-based, HEK293-NOX2, PMA-stimulated, NOX inhibitor project, primary screen (AID 1159); conditions: 45 min, higher = more signal, called active from +8 up or from −8 down; also: test concentration not given here
# NADPH oxidase 2 (Homo sapiens), sequence (P04839 whole entry, looked up): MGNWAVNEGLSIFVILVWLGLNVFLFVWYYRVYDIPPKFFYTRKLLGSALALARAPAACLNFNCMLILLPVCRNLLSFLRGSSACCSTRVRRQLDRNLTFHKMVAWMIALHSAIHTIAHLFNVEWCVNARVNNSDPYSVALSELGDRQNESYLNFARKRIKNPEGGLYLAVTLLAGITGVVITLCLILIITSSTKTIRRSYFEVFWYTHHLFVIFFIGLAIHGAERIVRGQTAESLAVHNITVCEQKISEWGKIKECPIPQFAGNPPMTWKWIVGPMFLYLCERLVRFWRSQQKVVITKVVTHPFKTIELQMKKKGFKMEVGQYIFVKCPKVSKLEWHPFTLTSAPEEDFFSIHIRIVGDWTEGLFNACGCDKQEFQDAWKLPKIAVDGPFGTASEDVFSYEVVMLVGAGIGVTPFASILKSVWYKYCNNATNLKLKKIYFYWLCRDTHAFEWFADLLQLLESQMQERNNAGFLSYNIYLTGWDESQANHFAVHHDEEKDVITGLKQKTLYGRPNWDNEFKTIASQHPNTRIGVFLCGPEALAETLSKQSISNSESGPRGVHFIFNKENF
# [19] = molecular target: NADPH oxidase 4 (Homo sapiens) (UniProt Q9NPH5); assay: compounds shifting NOX4 Amplex Red fluorescence – cell-based, HEK293-NOX4, tetracycline-induced, NOX inhibitor project, primary screen (AID 1160); conditions: HEK293-NOX4, Amplex Red H2O2 fluorescence, 45 min; higher = more signal, called active from +8 up or from −8 down
# NADPH oxidase 4 (Homo sapiens), sequence (Q9NPH5 whole entry, looked up): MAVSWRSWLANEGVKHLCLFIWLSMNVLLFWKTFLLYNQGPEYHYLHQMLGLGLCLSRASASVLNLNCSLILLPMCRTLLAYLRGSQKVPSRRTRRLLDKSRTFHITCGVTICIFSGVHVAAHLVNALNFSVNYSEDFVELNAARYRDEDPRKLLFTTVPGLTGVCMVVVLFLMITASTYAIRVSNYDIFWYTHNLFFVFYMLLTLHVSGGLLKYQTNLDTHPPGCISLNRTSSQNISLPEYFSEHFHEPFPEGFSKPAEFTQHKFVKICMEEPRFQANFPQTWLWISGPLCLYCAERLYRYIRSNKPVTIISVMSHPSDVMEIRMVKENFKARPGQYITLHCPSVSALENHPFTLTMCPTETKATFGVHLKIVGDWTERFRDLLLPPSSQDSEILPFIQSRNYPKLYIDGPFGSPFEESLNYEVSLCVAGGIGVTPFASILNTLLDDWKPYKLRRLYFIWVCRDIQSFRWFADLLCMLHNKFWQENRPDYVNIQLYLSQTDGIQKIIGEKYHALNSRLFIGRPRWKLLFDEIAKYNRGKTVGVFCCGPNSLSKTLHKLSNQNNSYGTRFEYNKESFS
# [20] = molecular target: NADPH oxidase 5 (Homo sapiens) (UniProt Q96PH1); assay: compounds shifting NOX5 Amplex Red fluorescence – cell-based, HEK293-NOX5, NOX inhibitor project, primary screen (AID 1161); conditions: HEK293-NOX5, ionomycin, 45 min, higher = more signal
# NADPH oxidase 5 (Homo sapiens), sequence (Q96PH1 whole entry, looked up): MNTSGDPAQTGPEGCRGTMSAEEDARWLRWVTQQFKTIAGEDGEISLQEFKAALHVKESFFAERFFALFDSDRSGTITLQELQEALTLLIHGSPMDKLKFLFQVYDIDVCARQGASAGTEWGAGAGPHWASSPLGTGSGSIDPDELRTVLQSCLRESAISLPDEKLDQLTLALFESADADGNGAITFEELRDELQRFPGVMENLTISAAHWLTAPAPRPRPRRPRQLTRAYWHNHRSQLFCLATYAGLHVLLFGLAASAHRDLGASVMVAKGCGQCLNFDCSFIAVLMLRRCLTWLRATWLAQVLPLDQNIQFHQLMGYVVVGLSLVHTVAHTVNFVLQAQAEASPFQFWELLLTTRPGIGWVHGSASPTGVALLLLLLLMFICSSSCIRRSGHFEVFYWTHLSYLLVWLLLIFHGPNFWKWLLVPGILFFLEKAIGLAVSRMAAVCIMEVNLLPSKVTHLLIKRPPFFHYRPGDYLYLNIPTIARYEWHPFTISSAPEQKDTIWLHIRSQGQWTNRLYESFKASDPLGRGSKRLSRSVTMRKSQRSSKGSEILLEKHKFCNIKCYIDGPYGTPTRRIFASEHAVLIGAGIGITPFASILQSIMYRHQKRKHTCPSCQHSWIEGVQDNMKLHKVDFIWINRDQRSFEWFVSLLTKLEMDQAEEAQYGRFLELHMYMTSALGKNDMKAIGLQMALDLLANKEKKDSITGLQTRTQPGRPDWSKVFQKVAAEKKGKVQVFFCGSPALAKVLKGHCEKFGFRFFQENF
SMILES,composite z-score [1],z-score [2],z-score [3],z-score [4],z-score [5],composite z-score [6],composite z-score [7],composite z-score [8],composite z-score [9],composite z-score [10],z-score [11],composite z-score [12],z-score [13],z-score [14],z-score [15],z-score [16],z-score [17],z-score [18],z-score [19],z-score [20]
CC(C)=NO[C@@H](C)c1cc(-c2c(C)cc(C)cc2C)no1,-0.278,-2.11 (inactive),-1.37 (inactive),1.49 (inactive),-0.49 (inactive),0.186,-0.128,0.0381,-0.281,-0.104,-2.27 (inactive),-0.278,0.944 (inactive),0.371 (inactive),1.37 (inactive),-1.23 (inactive),0.702,-0.639 (inactive),-1.28 (inactive),-1.13
C#CCN1C(/C=C/c2ccccc2)C(=O)OC[C@H]1c1ccccc1 (stereo not given in full),0.161 and 0.111,-5.93 (inactive) and -0.403 (inactive),-0.793 (inactive),2.48 (inactive) and -0.682 (inactive),-1.66 (inactive) and -0.836 (inactive),-0.0296 and -0.175,-0.0853 and 0.0807,0.419 and -0.479,0.436 and 0.128,0.713 and 1.03,1.75 (inactive) and 0.239 (inactive),-0.021 and -0.0536,4.02 (inactive) and 1.57 (inactive),0.277 (inactive) and 0.538 (inactive),0.244 (inactive) and 0.713 (inactive),-0.947 (inactive) and 0.377 (inactive),4.14 and -0.153,0.353 (inactive) and 1.86 (inactive),0.0869 (inactive) and 0.344 (inactive),0.189 and 0.518
CN1C(=O)C2CC=C([C@H]3Oc4ccccc4S(=O)(=O)N4CCC[C@@H]34)CC2C1=O (stereo not given in full),-0.0808 and 0.53,0.0836 (inactive) and -0.243 (inactive),-0.129 (inactive) and -0.419 (inactive),-1.32 (inactive) and -0.327 (inactive),0.123 (inactive) and 0.707 (inactive),-0.0329 and -0.212,-0.0963 and -0.0874,-0.0871 and -0.296,0.075 and -0.165,-0.306 and -0.272,-0.92 (inactive) and -0.225 (inactive),-0.186 and -0.193,0.35 (inactive) and 0.829 (inactive),0.542 (inactive) and 0.41 (inactive),-0.0363 (inactive) and 0.15 (inactive),0.354 (inactive) and 0.133 (inactive),-0.395 and -0.53,0.514 (inactive) and -0.289 (inactive),-1.36 (inactive) and -1.47 (inactive),-1.31 and -1.46
Cc1cc2c(nc1C)CCCN2CC(C)ON=C[C@@H](C)[C@H](OCc1ccccc1)C(C)C (stereo not given in full),-0.0264,0.615 (inactive),0.461 (inactive),0.248 (inactive),0.317 (inactive),-0.254,-0.016,-0.209,0.22,0.513,-0.434 (inactive),-0.0984,0.376 (inactive),-0.0677 (inactive),-0.108 (inactive),0.294 (inactive),-0.775,0.231 (inactive),-0.217 (inactive),0.00713
COC(=O)C1=C(C)N(Cc2ccccc2)[C@]23O[C@](C(=O)OC)(C(=O)N2[C@@H]1c1ccccc1)[C@H]1C(=O)N(C)C(=O)[C@H]13,0.0757 and 0.142,-1.01 (inactive) and -1.34 (inactive),0.225 (inactive),3.17 (inactive) and 0.019 (inactive),-0.735 (inactive) and -1.7 (inactive),0.412 and 0.0225,-0.278 and -0.179,0.314 and 0.263,0.691 and 0.524,0.548 and 0.736,0.903 (inactive) and 0.564 (inactive),-0.0418 and 0.223,1.35 (inactive) and -0.228 (inactive),0.719 (inactive) and -1.26 (inactive),0.501 (inactive) and -0.562 (inactive),0.248 (inactive) and -1.16 (inactive),0.486 and 0.567,-0.56 (inactive) and -0.171 (inactive),-0.329 (inactive) and 0.811 (inactive),1.57 and 0.888

# Source: PubChem BioAssay
